The source of these data is PubChem BioAssay AID720650 (Broad Institute, 2013).

The structures appear in SMILES notation. Unmarked numbers belong to inactive results. Activity calls are given as the source filed them. The rule behind the calls is not given here.

A short description of the test: C difficile toxins, biochemical counterscreen, UDPG substrate absence, confirmatory dose response (AID 720650). The conditions noted are these: series mostly up to 19.5 µM; activity change, negative = inhibition: at the top concentration.
On to `COc1ccc(Cl)cc1NC(=O)CSc1nnc(-c2ccco2)o1`, for which the AC50 was greater than 39 µM.

Consider `COc1ccc(S(=O)(=O)N2CCOCC2)cc1NC(=O)COC(=O)c1[nH]c(C)c(C(C)=O)c1C`, for which the AC50 is greater than 39 µM.

`CC(C)OC(=O)c1cccc(C(=O)O)n1`: the “activity change, negative = inhibition” value was 9.38%.

Turning to `S=C(NCCc1ccccc1)Nc1ncccn1`, the “activity change, negative = inhibition” value is -8.54%.

Take `C=CC[C@@H](CC(=O)N(CCO)Cc1ccccc1)C(=O)NC[C@@H](OC(=O)[C@@H](CC=C)CC(=O)OC(C)(C)C)c1ccccc1`: the “activity change, negative = inhibition” value was -9.68%.

For the compound `Cn1c(SCc2nnc(-c3ccccc3)o2)nc2ccccc21`, the “activity change, negative = inhibition” value is -14.5%.

As to `CN1c2ccc(-c3ccccc3)cc2[C@@H]2[C@@H](CCN2C(=O)CN2CCOCC2)[C@@H]1CO`, the AC50 was 7.03 µM (active).

In the case of `COc1ccc(NC(=O)CSc2nccn2C)cc1S(N)(=O)=O`, the “activity change, negative = inhibition” value is 2.77%.

For the compound `Cn1c(=O)c2[nH]c(=S)n(Cc3ccccc3)c2n(C)c1=O`, the AC50 was 14.4 µM (active).

As to `CCOc1ccc2ccccc2c1/C=N/NC(=O)c1ccncc1`, the “activity change, negative = inhibition” value was -22.3%.

Consider `COc1ccccc1C1NC(=O)NC(C)=C1C(=O)OC1CCCCC1` (centres undefined), for which the “activity change, negative = inhibition” value was -13.5%.

Take `COc1ccc(Cl)cc1NC(=O)Cn1c(NCCO)nc2ccccc21`: the “activity change, negative = inhibition” value was -8.47%.

As for `O=C(CSc1cccc2cccnc12)N/N=C/c1ccc(F)cc1`, the “activity change, negative = inhibition” value was -15.4%.

For `CCc1ccc(Nc2n[n+](-c3ccccc3)c(-c3ccc(OC)c(Br)c3)s2)cc1`, the “activity change, negative = inhibition” value was -14.3%.

For `CCOC(=O)c1[nH]nc(-c2cc(CC)c(O)cc2O)c1-c1cscn1`, the “activity change, negative = inhibition” value is -9.39%.

Take `CC(=O)N1CC[C@@H]2[C@@H](CO)Nc3ccc(-c4ccccc4)cc3[C@@H]21`: the concentration at half-maximal activity (AC50) is 11.5 µM (active).

In the case of `CNC(=O)N(O)C1N(/N=C/c2cccs2)C(=S)SC1(C)C` (centres undefined), the AC50 was greater than 39 µM.

Turning to `O=C(C[C@@H]1CC[C@@H]2[C@H](COC[C@@H](O)CN2C(=O)Nc2ccc(Cl)c(Cl)c2)O1)NCc1ccncc1`, the “activity change, negative = inhibition” value is -7.79%.

As for `COc1cc(/C=N/NC2=NCCCCC2)ccc1O`, the “activity change, negative = inhibition” value was -10.1%.

Regarding `CCc1ccccc1NC(=S)N(Cc1ccc(C(=O)O)cc1)Cc1ccc(OC)c(OC)c1`, the “activity change, negative = inhibition” value is -12.3%.

As to `COC(=O)c1sc2nc(SCc3ccccc3C)n(N)c(=O)c2c1C`, the “activity change, negative = inhibition” value is 4.71%.

Take `O=c1c2oc3nc4c(cc3c2ncn1CCCc1ccccc1)CCCC4`: the “activity change, negative = inhibition” value was -4.58%.

For `CC(C)(C)OCC(O)CN1CCN(C(=O)c2ccccc2)CC1` (centres undefined), the “activity change, negative = inhibition” value was -16.8%.

`COc1cc(/C=N/NC(=O)CCN2CCCCC2)ccc1O`: the “activity change, negative = inhibition” value was -1.61%.

For the compound `CCC(=O)N1CC[C@@H]2[C@H]1c1cc(-c3ccc(OC)cc3)ccc1N(C)[C@H]2CO`, the AC50 was greater than 20 µM.

Regarding `N=C(N)c1ccc(N=Nc2c(O)ccc3c2[nH]c2ccccc23)cc1`, the “activity change, negative = inhibition” value was -3.4%.

Consider `CCN(CC)S(=O)(=O)c1cc(C(=O)Nc2cccnc2Cl)ccc1Cl`, for which the “activity change, negative = inhibition” value is -6.46%.

`Nc1ccc(-c2nc3ccc(N)cc3o2)cc1`: the half-maximal activity concentration (AC50) was 12.5 µM (active).

In the case of `COc1ccc(-c2ccc3c(c2)[C@@H]2[C@@H](CCN2C(=O)C2CC2)[C@H](CO)N3C)cc1`, the concentration at half-maximal activity (AC50) was 14.8 µM (active).

Take `CN(C)CCNc1ccc(CO)c2sc3ccc(O)cc3c(=O)c12`: the AC50 was 6.06 µM (active).

As for `Cc1ccc(CSc2nc3nc(C)cc(C)c3c(=O)[nH]2)cc1`, the “activity change, negative = inhibition” value is -3.21%.

Take `CCCNC(=O)C[C@H]1CC[C@@H]2[C@@H](COc3ccc(NC(=O)c4ccc5c(c4)OCO5)cc3C(=O)N2C)O1`: the AC50 is greater than 39 µM.

For `COCC(=O)N1CC[C@H]2[C@@H]1c1cc(-c3ccc(OC)cc3)ccc1N(C)[C@H]2CO`, the half-maximal activity concentration (AC50) is 7.62 µM (active).

As to `CC(C)Sc1nnc(NC(=O)c2ccco2)s1`, the “activity change, negative = inhibition” value is -5.43%.

On to `CNC(=O)C[C@@H]1CC[C@H]2[C@H](COc3ccc(NS(=O)(=O)c4ccccc4C)cc3C(=O)N2C)O1`, for which the “activity change, negative = inhibition” value is -5.07%.

Take `COC(=O)C(C(=O)OC)C(CC(=O)c1ccc(Br)cc1)c1ccccc1` (centres undefined): the “activity change, negative = inhibition” value was -10.2%.

In the case of `CCC(=Nc1ccccc1)C1=C(O)CCCC1=O`, the “activity change, negative = inhibition” value was -6.94%.

With `COc1ccccc1-n1c(SCC(=O)O)nc2c(sc(=S)n2-c2ccc(Cl)c(C)c2)c1=O`, the AC50 is greater than 39 µM.

`Cc1scc(C(=O)N2CCN(c3ccc(Cl)cc3)CC2)c1C`: the “activity change, negative = inhibition” value is 5.76%.
